ALOX12 inh: inhibitors of human 12S-lipoxygenase ALOX12. purified 12hLO, xylenol orange hydroperoxide absorbance. Potency, µM (series often up to 108 µM), for inactives: top-dose activity change, negative = inhibition, most hits filed as inhibitors. actives 1.1% (n = 580,000). AID 1671190; further: on the % scale 0 is the no-effect control and ±100 the full control effect
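Hydroperoxide product was detected by ferrous iron/xylenol orange as the 573 to 405 nm absorbance ratio. Arachidonic acid at 40 uM (final) was turned over for 30 min at room temperature by 150 nM human 12hLO, pH 7.0 Hepes buffer, after 15 min compound preincubation.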
Anesthetic bind: binds horse apoferritin like a general anesthetic; P02791; apoferritin/1-aminoanthracene competitive binding, fluorescence; Potency, µM (doses to about 77.5 µM), without a hit: top-dose activity change, negative = displacement, most hits filed as inhibitors; actives 0.074% (n = 350,000); further: on the % scale 0 is the no-effect control and ±100 the full control effect; nearly all actives have a fitted effect of over 20% in size
Target sequence (P02791 2-175 limits assumed): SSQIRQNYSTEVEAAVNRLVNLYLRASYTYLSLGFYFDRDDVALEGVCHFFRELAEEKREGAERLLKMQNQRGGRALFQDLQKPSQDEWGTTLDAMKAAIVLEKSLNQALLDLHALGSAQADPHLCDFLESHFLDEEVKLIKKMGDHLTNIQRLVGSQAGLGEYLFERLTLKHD
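10 uM apoferritin + 50% sat. 1-AMA, PBS; cpd 10 min RT; Ex380/Em535 endpoint; normalized to free probe vs complex; 4-param Hill fit; propofol titration as pos. ctrl.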
BCR signal inh: blocks chronic active B-cell receptor signaling | ABC-DLBCL IkBa-CBG/CBR reporter, luminescence ratio, 4 h | Potency, µM (titrated, usually from 46.1 µM), inactives show at the highest dose activity change, negative = inhibition, actives largely listed as inhibitors | actives 0.05% (n = 340,000); active means well fitted inhibition curve with a large enough effect in the signal ratio, with a control signal flat, not every such curve was filed as active; inconclusive means small, poorly fitted or top-dose-only effect, or effect the other way, or a change in a side signal; the % refers to the signal ratio;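 further: plate controls were basal doxycycline-induced cells for no effect and cells given 10 µM MG132 for full effect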
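Doxycycline induced both beetle luciferases in TMD8 lymphoma cells; IKK-driven degradation limits the IkappaBalpha-fused green signal, while red luminescence normalises for cell number and nonspecific effects. Compounds tested up to 46 uM, 4 hrs.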
Glioma ERSR ind: ER stress response induction in glioma. U87-MG GRP78 promoter luciferase reporter, 16 h. Potency, µM, for inactives: at the top dose activation, hits mostly activators. actives 0.02% (n = 420,000). AID 602332; further: series mostly up to about 76 µM; % of control where 0% means no effect; nearly all actives have a fitted effect of over 35% in size
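ERSR induction read as luciferase luminescence (Bright-Glo, 10 min at room temperature) in stably transfected human U87-MG glioma cells exposed to compounds for 16 h, using GRP78 as sensor.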
Active calls of the source: *; u = inconclusive; x = no result given; ! = a repeat was not active; [ ] = dose if it differs, or a comment. An excerpt weighted towards active compounds, which were near 1.1% of everything screened. Unless noted, the call rests on the fitted dose curve; in most records, active means well fitted curve in the direction sought with a large enough effect; inconclusive means small, poorly fitted or top-dose-only effect, or another doubt; inactive means no such curve, though single readings can be large; an effect the other way counts as inactive or inconclusive. Potency means the concentration at half of the fitted maximal effect.

SMILES | ALOX12 inh | Anesthetic bind | BCR signal inh | Glioma ERSR ind
C=CCN(CC=C)Cc1cc(=O)oc2cc(OC)c(Cl)cc12 | u | x | x | -4.0%
O=C(c1cccc(C(F)(F)F)c1)N1CCC(c2nn(-c3ccc(Cl)cc3)c(=O)[nH]2)CC1 | 10µM* | x | x | x
COC(=O)c1ccccc1NC(=O)/C=C/c1cc(OC)c(OC)c(OC)c1 | 0.0% | -14.0% | 16.4µM* | 0.3%
COc1ccc(CCN(C)C(=O)C2CCCN(C3CCN(Cc4ccccc4)CC3)C2)cc1OC (configuration not stated) | 0.316µM*! | -6.5% | -6.0% | -2.8%
CC(C)CC(OC(=O)CC1Sc2ccccc2NC1=O)C(=O)NC1CCCC1 (configuration not stated) | 1.6% | -20.3% | 9.2% | -2.5%
CNC(=O)c1ccc(Nc2cc(Nc3ccccc3S(=O)(=O)C(C)C)c3cc[nH]c3n2)nc1 | 0.968µM* | x | x | x
O=C(O)CNS(=O)(=O)c1ccc2c(c1)Cc1cc(S(=O)(=O)NCC(=O)O)ccc1-2 | 8.91µM* | -5.2% | 3.5% | -1.8%
CC(C#N)CN(C)C(=O)/C=C/c1ccsc1 (configuration not stated) | -14.7% | x | x | x
Cc1ccc(C2=NC3(CCN(C(=O)c4ccc5[nH]ccc5c4)CC3)ON2)cc1 | 1.5% | x | x | x
COc1ccc(S[C@]2(c3nc(C)no3)CC(=O)N(c3ccc(OC)cc3)[C@@H]2c2ccc(OC)cc2)cc1 | 14.1µM* | x | x | x
Cc1ccc(S(=O)(=O)Nc2nc3ccccc3nc2Nc2ccc3c(c2)OCCO3)c(C)c1 | 51.0% | x | x | x
C/C=C\C=C\C(=O)Nc1cccc(C2=NOC3(C2)C[C@@H](C(N)=O)N(C(=O)C(c2ccccc2)c2ccccc2)C3)c1 (some centres not stated) | 8.91µM* | -20.2% | u | -4.1%
N#CCc1ccc(NC(=O)CCSc2ccc(Cl)cc2)cc1 | -25.3% | x | x | x
CCc1cccc2c(C(C)=O)cn(CC(=O)NC3CC3)c12 | 31.6µM* | x | x | x
CCc1nc2cc(N3CCCC(C(=O)NC4CCCC4)C3)cnc2nc1CC (configuration not stated) | 21.2% | x | x | x
O=C(COC(=O)c1c2c(nc3ccccc13)/C(=C\c1ccco1)CC2)NC1CCCC1 | 7.08µM* | x | x | 4.3%
CCn1cc(CNC(=O)c2cc(-c3cccc(C)c3)nc3ccccc23)cn1 | -22.9% | x | x | x
CCCc1noc(-c2ccn3c(CNC(=O)c4ccccc4Cl)nnc3c2)n1 | 39.8µM* | x | x | x
COc1cc2nc(Nc3ccc(C)c(C)c3)nc(N)c2cc1OC | u | -2.5% | u | -16.2%
Cc1csc(Nc2cccc3ccccc23)n1 | -20.5% | u | 1.1% | 6.5%
Cc1cc(C)c(CC(=O)O)c(C)c1 | 1.58µM* | x | x | x
Cc1nnc(SCc2c(C(=O)NC(C)C)oc3ccccc23)s1 | 8.8% | x | x | x
COc1ccccc1CNC(=O)C1CC2Cn3c(nc4cc(Cl)c(Cl)cc43)C2N1C (configuration not stated) | 11.2µM* | x | x | 1.7%
Clc1ccc(-n2nnc(-c3nccs3)n2)cc1Cl | 5.62µM* | u | 3.1% | 3.0%
CCOc1ccc(N2C(=O)CCC2(C)C(=O)NC2CCCC2)cc1 (configuration not stated) | 1.4% | x | x | x
SMILES | ALOX12 inh | Anesthetic bind | BCR signal inh | Glioma ERSR ind
O=c1[nH]c2ccc(-c3csc(NC4CCCC4)n3)cc2o1 | 6.31µM* | x | x | x
CC(C)(C)CN1CCC2(CC1)Cc1ccccc1CNC2=O | 0.7%[6.33 µM] | x | x | x
Cc1ccc(CN2CCc3nc(C(C)C)nc(-c4ccc(O)cc4)c3CC2)cc1 | 44.7µM* | x | x | x
COCCCNC(=S)N/N=C/c1ccc(OC)c(Br)c1 | 25.1µM* | 4.6% | u | 1.1%
COc1ccc(CCC(=O)N2CCN(c3nnc4ccc(Cl)cn34)CC2)cc1 | 67.9% | x | x | x
Cc1ccc(-c2noc(CSc3nnc4ccccn34)n2)cc1F | -3.0% | x | x | x
O=C(Nc1ccc(Cl)cc1)N1CCC(c2nn(-c3ccc(Cl)cc3)c(=O)[nH]2)CC1 | 12.6µM* | x | x | x
Cc1ccc(/C(O)=C2\C(=O)C(=O)N(C)C2c2ccc(Br)cc2)cc1 (configuration not stated) | u | 0.6% | 0.9% | -3.6%
CN1C(=O)C(=O)/C(=C(/O)c2ccc(Br)cc2)C1c1ccc(F)cc1 (configuration not stated) | 25.1µM* | -3.3% | 3.1% | -3.8%
CC1=NN2C(=N)/C(=C\c3ccc(SCc4ccccc4)o3)C(=O)N=C2S1 | 39.8µM* | -17.3% | 11.7% | -2.2%

Source: PubChem BioAssay
